Nrf2 activator: activators of Nrf2 (ARE) signaling | Potency, µM (series often up to 46.1 µM), inactives show at the highest dose activation, most hits filed as activators | AID 624171 | AREc32 ARE-luciferase reporter (MCF7-derived line), luminescence, 24 h | 410,000 compounds, 0.31% hits; further: % of control where 0% means no effect; nearly all actives have a fitted effect of over 65% in size
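ARE-driven firefly luciferase activity in AREc32 cells measured after a 24 hr compound exposure at 37 deg C, using Steady-Glo reagent and a 30 min room-temperature hold.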
mIDH1 inhibitor: inhibitors of human mutant IDH1 R132H | 390,000 compounds, 0.093% hits | Potency, µM (series often up to 76.6 µM), for the others: top-dose activity change, negative = inhibition, most hits filed as inhibitors | IDH1-R132H enzyme, NADPH consumption, diaphorase/resazurin fluorescence | O75874 | AID 602179; further: on the % scale 0 is the no-effect control and ±100 the full control effect; nearly all actives have a fitted effect of over 65% in size
Target sequence (O75874 whole entry R132H, stated change not applied): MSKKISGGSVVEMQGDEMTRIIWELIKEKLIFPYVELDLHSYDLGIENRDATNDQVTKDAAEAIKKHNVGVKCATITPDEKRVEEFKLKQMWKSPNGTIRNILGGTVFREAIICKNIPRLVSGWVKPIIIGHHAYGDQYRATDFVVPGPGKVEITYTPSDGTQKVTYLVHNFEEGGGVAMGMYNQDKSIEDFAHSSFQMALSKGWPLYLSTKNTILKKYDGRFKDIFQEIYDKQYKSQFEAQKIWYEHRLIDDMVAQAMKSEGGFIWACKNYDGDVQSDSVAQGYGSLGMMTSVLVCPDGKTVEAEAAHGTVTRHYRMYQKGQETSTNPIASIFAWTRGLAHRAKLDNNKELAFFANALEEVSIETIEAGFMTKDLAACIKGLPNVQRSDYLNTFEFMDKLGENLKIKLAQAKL
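IDH1-R132H (0.5 ug/mL) preincubated 30 min with compound, then NADPH (0.016 mM) and alpha-KG (2 mM) added; 80 min at RT, pH 7.5. Remaining NADPH coupled via diaphorase/resazurin to fluorescence (540/590 nm); concentration-response curves normalized to no-enzyme control.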
A549 tox: A549 cytotoxicity, counter-screen for Nrf2 inhibitors. 390,000 compounds, 0.16% hits. AID 504648. A549 ARE-Fluc cells, CellTiter-Fluor viability, 18-24 h. Potency, µM (series often up to 46 µM), for inactives: top-dose activity change, negative = cytotoxicity, hits mostly inhibitors; further: on the % scale 0 is the no-effect control and ±100 the full control effect
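A549 ARE-Fluc cells in 5% FBS OPTI-MEM, 5000 cells/well, rested 2 h then exposed to compounds in concentration-response for 18-24 h at 37 °C. Viability by CellTiter-Fluor fluorescence (Ex 405/Em 525) after 30 min; luciferase luminescence (BugLite, 15 min, RT) read afterwards.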
Nrf2 block: Nrf2 pathway inhibition. A549 ARE-Fluc reporter, luciferase luminescence, 18-24 h. Potency, µM (highest dose often 46 µM), inactives show at the highest dose activity change, negative = inhibition, hits mostly inhibitors. AID 504444. 360,000 compounds, 2.1% hits; further: on the % scale 0 is the no-effect control and ±100 the full control effect; nearly all actives have a fitted effect of over 60% in size
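In this cell-based qHTS, ARE-driven firefly luciferase in A549 cells reports Nrf2 activity; the luminescent signal after BugLite lysis is the measured value, with a prior CellTiter-Fluor read for cell health.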
ELG1 repair inh: blocks ELG1-dependent DNA repair in HEK293T cells | HEK293T ELG1-luciferase reporter, luminescence, 16 h; DNA damage induced by 5-fluorouridine | 330,000 compounds, 2.3% hits | Potency, µM (top dose mostly 46.1 µM), for the others: at the highest dose activity change, negative = inhibition, most hits filed as inhibitors; further: on the % scale 0 is the no-effect control and ±100 the full control effect; nearly all actives have a fitted effect of over 55% in size
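Luminescence from the luciferase reporter, measured 30 min after ONE-Glo reagent at room temperature, was the read-out. Beforehand, 2,000 cells per well were exposed for 16 hr at 37 °C to 5-fluorouridine together with compound or vehicle.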
The depositor's hits bear a star; ? = inconclusive; / = no result given; [ ] = remark or other dose. This is a sample that favours compounds with a hit; in the whole collection about 3.8% have one here. The call rests on the fitted dose curve; in most records, active means well fitted curve in the direction sought with a large enough effect; inconclusive means small, poorly fitted or top-dose-only effect, or another doubt; inactive means no such curve, though single readings can be large; an effect the other way counts as inactive or inconclusive. Potency means the concentration at half of the fitted maximal effect.

SMILES	Nrf2 activator	mIDH1 inhibitor	A549 tox	Nrf2 block	ELG1 repair inh
Cc1ccc(C)c(NC(=O)CCc2nc(-c3ccc(C(C)(C)C)cc3)no2)c1	0.3%	20.7%	0.3%	?	/
Cn1c(=O)c2ccccc2n(CC(=O)N2CCCc3ccccc32)c1=O	0.1%	6.2%	0.8%	-6.8%	?
OC1CCN(c2cc(-c3ccccc3)nc3cc(-c4ccc(F)cc4)nn23)CC1	0.6%	1.3%	0.9%	-8.8%	13µM*
O=C(Nc1cc(Sc2ccccn2)cc([N+](=O)[O-])c1)c1cccc(Cl)c1	5.3%	10.0%	-2.1%	?	6.51µM*
O=C(Nc1ccc(Cl)cc1)N1CCN(c2ccccc2)CC1	1.8%	3.1%	-5.5%	-18.7%	-7.5%
COc1ccc(NS(=O)(=O)c2ccc(C(=O)N3CCN(Cc4ccccc4)CC3)cc2)cc1	-0.1%	5.5%	-9.4%	20.6µM*	?
O=C(CN1CCN(Cc2ccccc2)CC1)N/N=C/c1ccc(Br)s1	2.3%	-2.3%	-7.3%	?	9.2µM*
O=C(CSc1ncnc2ccccc12)Nc1cc(S(=O)(=O)N2CCCCC2)ccc1Cl	1.4%	5.7%	-1.6%	-25.9%	20.6µM*
COc1ccc(C2c3ccccc3Oc3ncn(CCN4CCOCC4)c(=N)c32)cc1OC (stereo not drawn)	/	/	0.1%	?	/
COc1c(C)cc(C(=O)C2CCCN(C(=O)c3ccc4[nH]ccc4c3)C2)cc1C (stereo not drawn)	0.8%	0.0%	-0.1%	2.7%	?
N#Cc1cccc(NC(=O)COc2ccc(-n3ccnc3)cc2)c1	0.8%	9.2%	/	?	13µM*
CCOC(=O)C1=C(C)N=c2s/c(=C/c3cccc([N+](=O)[O-])c3O)c(=O)n2C1c1ccc(OC)cc1OC (stereo not drawn)	0.2%[9.22 µM]	-10.3%	16.4µM*	?	-4.2%
CC(=NNC(=S)N1CCN(c2ccccn2)CC1)c1nccs1	6.0%	3.6%	-26.8%	13µM*	/
CCS(=O)(=O)N1Cc2ccccc2CC1C(=O)Nc1cccc(OC)c1 (stereo not drawn)	2.9%	1.1%	-5.8%	?	2.31µM*
O=S(=O)(c1ccc(Br)s1)N1CCN(c2ccnc3cc(Cl)ccc23)CC1	0.8%	1.8%	-5.6%	20.6µM*	-8.5%
CCOc1cc(NC(=S)NCC2CCCO2)c(OCC)cc1NC(=O)c1ccc(OC)cc1 (stereo not drawn)	-1.0%	1.2%	0.9%	2.5%	13µM*
CN(C(=O)c1coc(=O)c2ccccc12)c1ccc(F)cc1	-0.1%	2.2%	-16.4%	23.1µM*	0.1%
CCOC(=O)C1=C(COC(=O)C(C)(C)Oc2ccc(Cl)cc2)NC(=O)NC1C (stereo not drawn)	0.0%	-6.8%	-6.0%	-23.8%	12.9%
CSCC[C@H]1COC[C@@H](Cc2ccccc2)N1c1ccccc1	-0.5%	-1.1%	/	/	/
N#Cc1nc(-c2ccc(OCc3ccc(Cl)cc3)cc2)oc1N1CCCCCC1	/	/	1.2%	17.6%	/
COc1ccccc1N(CC(=O)NCCSc1ccccc1)S(=O)(=O)c1ccccc1	-0.5%	-3.8%	-11.8%	2.8%	/
O=C(O)c1ccccc1Nc1ccc([N+](=O)[O-])cc1C(=O)O	0.2%	-4.0%	-23.8%	7.2%	-4.1%
COc1cc(OC)c(NC(=O)c2ccccc2F)cc1Cl	9.7%	0.0%	0.0%	-2.6%	4.8%
CC(=O)N(O)CCCCCNC(=O)CCC(=O)N(O)CCCCCNC(=O)CCC(=O)N(O)CCCCCN	-1.0%	2.8%	-0.7%	10.3µM*	-18.6%
CCC(CC)c1nnc(NC(=O)c2cccc(S(=O)(=O)N3CCc4ccccc43)c2)s1	0.5%	-10.9%	-2.7%	20.6µM*	-8.9%
SMILES	Nrf2 activator	mIDH1 inhibitor	A549 tox	Nrf2 block	ELG1 repair inh
COc1ccc(N(C)S(=O)(=O)c2cccc(C(=O)Nc3cccc(C(=O)NC4CC4)c3)c2)cc1	0.0%	5.8%	1.4%	?	20.6µM*
C=CCC[C@@H](Cc1ccc(F)cc1)C(=O)OC[C@H](Cc1c[nH]c2ccccc12)NC(=O)[C@H](CC=C)CC(=O)N(CCO)Cc1ccccc1	-1.3%	4.0%	?	?	18.3µM*
Cc1cccc(NC(=O)CN2C(=O)C(c3ccc(F)cc3)=NC23CCCCCC3)c1C	1.9%	/	-16.9%	23.1µM*	/
CCOC(=O)C(CC)n1nnc2sc(-c3ccccc3)cc2c1=O (stereo not drawn)	6.2%	/	0.4%	?	/
CCOc1ccc(NC(=O)CN(C)S(=O)(=O)c2ccc3[nH]c4c(c3c2)CCCC4)cc1	0.1%	0.0%	-21.0%	?	/
CC(C)OC(=O)c1cc(NC(=S)Nc2ccc([N+](=O)[O-])cc2)cc(C(=O)OC(C)C)c1	2.8%	-0.9%	?	16.4µM*	?
C=CCOC(=O)c1cn(CC)c2nc(C)ccc2c1=O	0.3%	6.2%	1.0%	8.7%	-5.5%
CCc1nnc(NC(=O)c2ccc(S(=O)(=O)N(C)Cc3ccccc3)cc2)o1	-2.4%	-10.8%	-24.7%	7.31µM*	-4.1%
COCCCn1c(SCC(=O)NCc2ccccc2)nc2c(sc3ccccc32)c1=O	-0.4%	-1.5%	-4.7%	/	/
CCOC(=O)c1cnc2c(Cl)cc(Cl)cc2c1Nc1cc(C(=O)O)ccc1C	-0.7%	-12.2%	-13.6%	-18.3%	/
COc1ccc(C(=O)C23CC4CC(C2)CC(C(=O)c2ccc(OC)cc2)(C4)C3)cc1	-0.4%	3.8%	0.0%	?	5.8µM*
CCCCN(C)S(=O)(=O)c1ccc(C(=O)Nc2nnc(CSC)o2)cc1	-0.5%	-2.9%	-20.1%	10µM*	?
O=S(=O)(Nc1ccccc1Br)c1cccc2cccnc12	-1.2%	5.8%	/	/	/
O=C(CCl)N1CCN2C(=O)c3ccccc3C12c1ccc(Cl)cc1 (stereo not drawn)	?	-25.8%	0.8%	-17.7%	15.9%
COc1ccc(S(=O)(=O)Nc2cccc(N(C)S(C)(=O)=O)c2)cc1Br	3.3%	-1.6%	-18.0%	18.4µM*	?
Cc1cccc(C(=O)NCCc2nc3ccccc3n2CCC(C)C)c1	3.8%	/	-12.4%	-13.4%	/
Fc1ccc(/C=N/NC(=S)Nc2ccc(Cl)cc2Cl)cc1	6.7%	0.0%	-8.5%	4.6%	-4.4%
O=C(O)c1ccc(C2Nc3ccccc3-c3nnc(SCc4ccc(Cl)cc4)nc3O2)cc1 (stereo not drawn)	0.0%	-3.6%	-3.7%	2.6%	/
O=C(NCc1cccnc1)/C(=C/c1ccc(-c2ccc(Cl)cc2)o1)S(=O)(=O)c1ccccc1	?	0.9%	?	20.6µM*	?
COC(=O)c1ccc(NC(=O)Cn2ccn3nc(-c4ccc(OC)cc4)cc3c2=O)cc1	-0.6%	/	-0.3%	/	/

From PubChem BioAssay
